From PubChem BioAssay (NCATS)
Where “and” joins values, the source holds several entries; their conditions need not be identical. Identical values can stand only once. Results filed as inconclusive are left out. Calls of active or inactive are those of the source. Unless noted, calls follow the shape of the dose curve; as a rule, active = well fitted curve in the direction sought with a large enough effect; inconclusive = small, poorly fitted or top-dose-only effect, or another doubt; inactive = no such curve, though single readings can be large; an effect the other way counts as inactive or inconclusive.

Tests used:
[1] = qHTS assay for small molecule antagonists of retinoid X receptor alpha signaling (AID 588546; active = well fitted inhibition curve with a large enough effect in the signal ratio, with a control signal flat, not every such curve was filed as active; the % refers to the signal ratio;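 also: cells stimulated with 9-cis-retinoic acid as agonist; % is scaled to controls: 0 for no effect and ±100 for the full control effect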); conditions: HEK293T RXRa-UAS-bla, beta-lactamase ratio, antagonist mode; measured here: W530 green channel, cytotoxicity proxy
How it was run: (§1)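 Beta-lactamase reporter inhibition, read as CCF4 fluorescence ratio (ex 405, em 460/530 nm) after 2 h at RT. HEK293T UAS-bla cells, 2500/well, were stimulated with 9-cis-RA at 500 or 100 nM final alongside test compound for 18 h at 37 C.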

[2] = biological target: Retinoic acid receptor RXR-alpha (Homo sapiens) (UniProt P19793); experiment: as above; conditions: HEK293T RXRa-UAS-bla, beta-lactamase ratio, antagonist mode
How it was run: as §1

[3] = biological target: Thyroid hormone receptor beta (Homo sapiens) (UniProt P10828); experiment: qHTS assay for small molecule antagonists of thyroid hormone receptor beta signaling (AID 588547; active = well fitted inhibition curve with a large enough effect in the signal ratio, with a control signal flat, not every such curve was filed as active; the % refers to the signal ratio;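 also: cells stimulated with 0.4 nM T3 agonist during compound exposure; % is scaled to controls: 0 for no effect and ±100 for the full control effect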); conditions: TR-UAS-bla HEK293, beta-lactamase ratio, antagonist mode, 18 h
How it was run: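 TR-UAS-bla GripTite HEK293 cells in 2% charcoal/dextran FBS medium were preincubated 4 h at 37 C, given compound (0.59 nM to 92 uM) plus 0.4 nM T3 (final) for 18 h, then CCF4 for 2 h at RT; Hill fit gave IC50.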

[4] = biological target: Voltage-gated inwardly rectifying potassium channel KCNH2 (Homo sapiens) (UniProt Q12809); experiment: qHTS Assay for Small Molecule Inhibitors of the Human hERG Channel Activity (AID 588834); conditions: U2OS BacMam hERG, FluxOR thallium flux fluorescence; series mostly up to 46.1 µM;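 also: lower thallium flux fluorescence means stronger hERG block; nearly all actives have a fitted effect of over 50% in size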; also: potency is read from the fitted curve at half-maximal effect
How it was run: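 Kinetic FDSS fluorescence; U2OS + hERG BacMam (~100 virus particles/cell); FluxOR Tl+ flux; ~10 min cpd; AC50 (Hill).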

[5] = S16 Schwann cell viability assay (CellTiter-Glo assay) (AID 624031); conditions: S16 rat Schwann cells viability, 24 h; series mostly up to 57.5 µM;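 also: cellular ATP luminescence as a viability measure; plate controls were DMSO-treated cells for no effect and cell-free wells for full effect; nearly all actives have a fitted effect of over 70% in size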
How it was run: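 Untransfected S16 rat Schwann cells; compound 24 h, 37 °C/5% CO2; CellTiter-Glo ATP luminescence. % activity vs no-cell wells and DMSO controls (0%); concentration-effect curves classed by r2, response magnitude, activity.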

[6] = S16 Schwann cell PMP22 intronic element firefly luciferase assay (AID 624032); conditions: S16 rat Schwann cells, PMP22 element FLuc, 24 h; series mostly up to 57.5 µM;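 also: plate controls were DMSO for no effect and PTC124 positive control mean for full effect; nearly all actives have a fitted effect of over 30% in size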
How it was run: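 Rat S16 Schwann cells stably carrying a PMP22 intronic element-driven Fluc reporter were seeded overnight, then exposed to compounds for 24 h at 37 °C. Luminescence was normalized to PTC124 (positive control) and DMSO (0% activity).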

[7] = S16 Schwann cell PMP22 intronic element beta-lactamase assay (AID 624044; calls by dose curve;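 also: 0% = DMSO and -100% = potassium clavulanate positive control; nearly all actives have a fitted effect of over 15% in size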); conditions: S16 rat Schwann cells, PMP22 element beta-lactamase FRET, 24 h; series mostly up to 38.3 µM
How it was run: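 Rat S16 Schwann cells with beta-Lac driven by a PMP22 intronic element, compound-treated 24 h at 37 °C. LiveBLAzer FRET B/G read: 460 nm normalized to potassium clavulanate vs DMSO; 535 nm FRET as viability; concentration-effect curves classified.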

[8] = biological target: Luciferin 4-monooxygenase (Photinus pyralis) (UniProt P08659); experiment: Biochemical firefly luciferase enzyme assay for NPC (AID 624030);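 also: purified P. pyralis luciferase at 10 nM with luciferin and ATP substrate; 0% = DMSO and -100% = full luciferase inhibition by PTC124 control; nearly all actives have a fitted effect of over 70% in size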; conditions: purified P. pyralis luciferase, luminescence, 5 min; series mostly up to 58.6 µM
How it was run: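 Counter-screen for direct inhibition of the luciferase enzyme by approved-drug library compounds, run at 10 nM enzyme in 50 mM Tris acetate (final). Luminescence was read within 5 min of enzyme-buffer addition and normalized to PTC124 versus DMSO (0%).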

Chain of Voltage-gated inwardly rectifying potassium channel KCNH2 (Homo sapiens) (Q12809 whole entry, looked up): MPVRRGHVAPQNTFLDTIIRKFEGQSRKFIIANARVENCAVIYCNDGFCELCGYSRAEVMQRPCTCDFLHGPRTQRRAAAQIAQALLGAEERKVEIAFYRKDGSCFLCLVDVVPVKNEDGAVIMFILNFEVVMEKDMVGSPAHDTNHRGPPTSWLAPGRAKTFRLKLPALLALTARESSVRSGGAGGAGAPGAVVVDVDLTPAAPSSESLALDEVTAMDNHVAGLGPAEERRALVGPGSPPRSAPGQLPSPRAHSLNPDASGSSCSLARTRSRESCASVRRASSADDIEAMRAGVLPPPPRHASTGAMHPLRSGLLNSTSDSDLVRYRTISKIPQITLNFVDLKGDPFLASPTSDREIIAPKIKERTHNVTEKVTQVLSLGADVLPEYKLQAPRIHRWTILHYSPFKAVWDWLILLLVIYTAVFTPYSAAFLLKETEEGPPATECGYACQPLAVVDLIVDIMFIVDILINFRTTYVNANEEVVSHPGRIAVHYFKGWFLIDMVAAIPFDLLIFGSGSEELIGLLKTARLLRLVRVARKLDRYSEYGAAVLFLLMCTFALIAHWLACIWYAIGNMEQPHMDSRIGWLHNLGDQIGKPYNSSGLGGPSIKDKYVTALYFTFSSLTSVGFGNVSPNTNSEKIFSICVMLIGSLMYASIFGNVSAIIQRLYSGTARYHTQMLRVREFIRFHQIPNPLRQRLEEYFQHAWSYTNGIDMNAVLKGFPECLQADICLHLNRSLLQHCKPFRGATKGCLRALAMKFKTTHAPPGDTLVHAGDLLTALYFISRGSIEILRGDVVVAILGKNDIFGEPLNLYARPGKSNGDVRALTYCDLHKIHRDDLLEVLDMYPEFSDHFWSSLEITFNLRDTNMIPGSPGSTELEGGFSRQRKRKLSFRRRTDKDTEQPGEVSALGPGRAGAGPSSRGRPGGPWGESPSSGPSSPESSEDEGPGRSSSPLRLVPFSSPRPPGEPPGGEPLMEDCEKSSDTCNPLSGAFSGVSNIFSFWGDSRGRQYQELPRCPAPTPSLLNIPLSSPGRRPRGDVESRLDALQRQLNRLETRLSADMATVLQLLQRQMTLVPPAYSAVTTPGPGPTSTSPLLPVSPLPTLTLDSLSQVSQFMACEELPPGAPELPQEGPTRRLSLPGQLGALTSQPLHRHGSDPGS
Chain of Thyroid hormone receptor beta (Homo sapiens) (P10828 whole entry, looked up): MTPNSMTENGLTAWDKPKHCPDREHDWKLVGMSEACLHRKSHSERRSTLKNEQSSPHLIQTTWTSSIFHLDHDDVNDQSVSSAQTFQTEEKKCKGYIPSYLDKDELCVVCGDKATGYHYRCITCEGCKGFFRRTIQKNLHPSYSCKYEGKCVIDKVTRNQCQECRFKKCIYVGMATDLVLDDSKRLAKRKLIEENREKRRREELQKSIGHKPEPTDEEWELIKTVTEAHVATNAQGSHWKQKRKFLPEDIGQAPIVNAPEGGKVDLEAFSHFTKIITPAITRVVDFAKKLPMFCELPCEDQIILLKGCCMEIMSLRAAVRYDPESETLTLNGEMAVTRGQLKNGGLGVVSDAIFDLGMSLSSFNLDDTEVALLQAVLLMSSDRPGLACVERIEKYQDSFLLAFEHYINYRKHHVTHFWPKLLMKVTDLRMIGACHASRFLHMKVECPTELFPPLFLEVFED
Chain of Luciferin 4-monooxygenase (Photinus pyralis) (P08659 whole entry, looked up): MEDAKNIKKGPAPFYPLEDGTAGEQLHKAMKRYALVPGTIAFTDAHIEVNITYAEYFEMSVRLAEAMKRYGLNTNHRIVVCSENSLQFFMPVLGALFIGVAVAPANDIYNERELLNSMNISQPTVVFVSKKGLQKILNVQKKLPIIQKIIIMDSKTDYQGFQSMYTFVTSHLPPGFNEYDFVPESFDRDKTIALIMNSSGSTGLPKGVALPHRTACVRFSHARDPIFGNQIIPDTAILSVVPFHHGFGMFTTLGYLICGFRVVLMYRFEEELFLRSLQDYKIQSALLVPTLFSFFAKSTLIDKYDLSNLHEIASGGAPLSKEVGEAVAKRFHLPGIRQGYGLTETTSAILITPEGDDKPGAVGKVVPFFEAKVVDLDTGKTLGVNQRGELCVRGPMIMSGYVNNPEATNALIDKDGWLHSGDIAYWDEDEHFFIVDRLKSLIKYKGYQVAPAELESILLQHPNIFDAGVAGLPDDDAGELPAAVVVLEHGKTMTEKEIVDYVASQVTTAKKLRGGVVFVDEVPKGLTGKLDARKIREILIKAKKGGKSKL
Chain of Retinoic acid receptor RXR-alpha (Homo sapiens) (P19793 whole entry, looked up): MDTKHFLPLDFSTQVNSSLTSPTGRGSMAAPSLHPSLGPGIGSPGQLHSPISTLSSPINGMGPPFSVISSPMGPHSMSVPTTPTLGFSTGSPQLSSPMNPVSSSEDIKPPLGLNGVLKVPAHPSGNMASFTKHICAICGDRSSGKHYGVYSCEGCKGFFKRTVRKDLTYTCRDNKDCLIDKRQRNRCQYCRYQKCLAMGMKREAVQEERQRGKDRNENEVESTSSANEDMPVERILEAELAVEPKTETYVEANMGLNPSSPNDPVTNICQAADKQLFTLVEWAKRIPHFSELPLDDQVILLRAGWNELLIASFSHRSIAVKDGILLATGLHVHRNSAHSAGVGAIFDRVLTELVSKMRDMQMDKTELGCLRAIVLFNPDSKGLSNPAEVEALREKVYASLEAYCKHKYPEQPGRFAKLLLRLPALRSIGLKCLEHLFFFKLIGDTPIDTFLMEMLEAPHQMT

SMILES | max response [1] | max response [2] | activity change % (negative = inhibition) [3] | Potency [4] | Potency [5] | Potency [6] | Potency [7] | Potency [8]
O=S(=O)(O)C(F)(F)C(F)(F)C(F)(F)C(F)(F)C(F)(F)C(F)(F)C(F)(F)C(F)(F)F | -5.97% and -3.14% | -2.01% (inactive) and 4.02% (inactive) | -0.756% (inactive) | – | – | – | – | –
O=S(=O)(c1ccc(Cl)cc1)c1ccc(Cl)cc1 | -9.45% and -15.5% and -9.97% | -23.5% (inactive) and -4.94% (inactive) and -14.2% (inactive) | 9.09% (inactive) and 5.78% (inactive) and 14.1% (inactive) | 44.7 µM (active) | – | – | – | –
CCO/N=C(\CC)C1=C(O)CC(c2c(C)cc(C)cc2C)CC1=O (stereo not drawn) | -8.17% | -5.84% (inactive) | 5.1% (inactive) | – | – | – | – | –
CCCCC(CC)COC(=O)c1ccccc1C(=O)OCC(CC)CCCC (stereo not drawn) | -12.5% and -12.9% | 9.66% (inactive) and 2.99% (inactive) | -25.5% (inactive) and -4.42% (inactive) | inactive | – | – | – | –
OCCCBr | -9.62% | -5.03% (inactive) | -1.82% (inactive) | inactive | – | – | – | –
CCCCCCCCCC(CC)c1ccc(S(=O)(=O)O)cc1 (stereo not drawn) | -9.16% and 3.96% | 4.12% (inactive) and -4.98% (inactive) | 6.11% (inactive) and -12% (inactive) | inactive | inactive | inactive | inactive | –
O=C(O)COc1nc(Cl)c(Cl)cc1Cl | 0.628% | 6.2% (inactive) | 3.94% (inactive) | – | – | – | – | –
CCCCOC(=O)c1ccccc1C(=O)OCc1ccccc1 | -7.26% and -17.3% | 2.44% (inactive) and -9.61% (inactive) | 11.3% (inactive) | – | – | – | – | –
O=C(O)CCCOc1ccc(Cl)cc1Cl | 17.8% | -3.54% (inactive) | 12.5% (inactive) | – | – | – | – | –
COC(C)(C)CCCC(C)C/C=C/C(C)=C/C(=O)OC(C)C (stereo not drawn) | 2.28% and 4.86% | -11.7% (inactive) and -5.86% (inactive) | -7.54% (inactive) and 20% (inactive) | inactive | inactive | – | inactive | inactive
CC(C)Oc1cccc(NC(=O)c2ccccc2C(F)(F)F)c1 | 0.398% | -12.2% (inactive) | -3.3% (inactive) | – | – | – | – | –
Nc1ccc(Cl)cc1 | -14.8% | -9.24% (inactive) | 5.44% (inactive) | inactive | – | – | – | –
c1cc2ccc3cccc4ccc(c1)c2c34 | -9.93% and -1.15% | 0.282% (inactive) and -8.73% (inactive) | 8.95% (inactive) | inactive | – | – | – | –
O=[N+]([O-])c1c(Cl)c(Cl)cc(Cl)c1Cl | -4.05% | 6.87% (inactive) | -0.964% (inactive) | inactive | – | – | – | inactive
C1CCC(NC2CCCCC2)CC1 | -3.33% and -12% and -7.77% | 9.08% (inactive) and 2.51% (inactive) and 3.48% (inactive) | -2.7% (inactive) and -4.6% (inactive) and 5.65% (inactive) | inactive | inactive | inactive | – | –
CC(C)(O)C(=O)Nc1ccc([N+](=O)[O-])c(C(F)(F)F)c1 | 15.1% | -2.4% (inactive) | 23.5% (inactive) | inactive | – | – | – | –
Cc1cc(O)ccc1Cl | 3.81% | -4.22% (inactive) | 1.27% (inactive) | inactive | inactive | inactive | – | –
C=CC(=O)NCNC(=O)C=C | -7% and 1.5% | 10.7% (inactive) and -13.1% (inactive) | -12.9% (inactive) and 1.41% (inactive) | inactive | – | – | – | –
C=CCC1=C(C)C(OC(=O)C2C(C=C(C)C)C2(C)C)CC1=O (stereo not drawn) | -13.5% and -4.99% | -8.71% (inactive) and -26.3% (inactive) | -24.8% (inactive) and -17.8% (inactive) | – | – | – | – | inactive
CN(C)[C@@H]1C(=O)C(C(N)=O)=C(O)[C@@]2(O)C(=O)C3=C(O)c4c(O)cccc4[C@@](C)(O)[C@H]3[C@H](O)[C@@H]12 | 16.2% and 7.17% and 21.1% | -9.03% (inactive) and -41.7% (inactive) and -15.3% (inactive) | 2.86% (inactive) and -5.16% (inactive) and -23.7% (inactive) | inactive | inactive | inactive | inactive | inactive
ClC1=C(Cl)[C@]2(Cl)[C@@H]3[C@@H]4C[C@@H]([C@H]5O[C@@H]45)[C@@H]3[C@@]1(Cl)C2(Cl)Cl | 5.74% | -14.7% (inactive) | -14.5% (inactive) | – | – | – | – | inactive
CS(=O)(=O)c1ccc(C(=O)C2C(=O)CCCC2=O)c([N+](=O)[O-])c1 | -0.159% | 0.528% (inactive) | 9.38% (inactive) | – | – | – | – | –
CN(C)NC(=O)CCC(=O)O | -8.59% and -3.29% | -0.551% (inactive) and 8.99% (inactive) | -3.38% (inactive) | inactive | – | – | – | –
CCCN(CCC)c1c([N+](=O)[O-])cc(S(N)(=O)=O)cc1[N+](=O)[O-] | -18.5% | 2.44% (inactive) | 0.13% (inactive) | – | – | – | – | inactive
Nc1c(Cl)c(Cl)c(Cl)c(Cl)c1Cl | -3.59% | -8.48% (inactive) | 17.1% (inactive) | – | – | – | – | –
O=C(O)C(Cl)Cl | -11.2% and -3.76% | 4.75% (inactive) and -13.6% (inactive) | 0.759% (inactive) and 14.6% (inactive) | inactive | inactive | inactive | – | inactive
Nc1ccc([N+](=O)[O-])cc1 | 1.67% | -12.6% (inactive) | -27.9% (inactive) | inactive | – | – | – | inactive
Nc1ccc(Cl)cc1N | 11.5% and -1.67% | -1.75% (inactive) and 0.323% (inactive) | -20.8% (inactive) | 39.8 µM (active) | – | – | – | –
